Screening results deposited in PubChem by National Center for Advancing Translational Sciences (NCATS).
Only some compounds are listed: those with a hit (about 10% of all), similar ones and a draw of the others.
PNC assembly inh: perinucleolar compartment assembly inhibition. PC3M PTB-GFP, PNC prevalence imaging, 16 h; hits give low values. activity change (PNC), negative = inhibition, % at 10 µM. 140,000 compounds, 3.1% hits;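 active = readout at or below -70, meaning at least 70% loss of cells showing the perinucleolar compartment, a nuclear body marking cancer cells; inconclusive = readout between -30 and a set limit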;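 also: plate controls were DMSO wells for no effect and camptothecin positive control wells for full effect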
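Read-out is percentage of cells bearing a perinucleolar compartment, from automated 20x imaging of fixed, Hoechst-stained PC3M PTB-GFP cells. Cells were seeded 4 h, then exposed 16 h to compound (23 nl of library stock) in duplicate plates.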
ALDH1A1 inh: blocks purified human ALDH1A1 activity. 220,000 compounds, 7.3% hits. P00352. AID 1030. Potency, µM (series often up to 75.3 µM), for inactives: at the highest dose activity, negative = inhibition, hits mostly inhibitors. Purified ALDH1A1, NADH fluorescence, propionaldehyde substrate;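 also: potency is read from the fitted curve at half-maximal effect; plate controls were no enzyme wells and a reference inhibitor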
IMPase cell inh: cell-permeable inhibitors of inositol monophosphatase (IMPase). P97697. CHO-M1 cells, IP1 accumulation, HTRF TR-FRET ratio. inhibition (IP1 accumulation), % at 46.1 µM. 120,000 tested, under 10 active; active = well fitted curve in the direction sought with a large enough effect in the signal ratio, not every such curve was filed as active; inconclusive = small, poorly fitted or top-dose-only effect, or a change in a side signal; inactive = no such curve, though single readings can be large or run the other way; the % refers to the signal ratio;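 also: cells stimulated with carbachol in lithium chloride buffer; plate controls were DMSO basal wells for no effect and reference inhibitor wells for full effect; higher means more IMPase inhibition seen as more IP1 and lower FRET ratio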
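Carbachol-driven Gq signalling in CHO-M1 cells (2000/well) generates IP1. Compounds that block IMPase raise IP1 and so reduce the FRET signal from Eu-anti-IP1 and d2-IP1 after a 10 min room-temperature lysis.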
HPGD inh: HPGD (human) dehydrogenase inhibition. purified HPGD, NADH fluorescence kinetic, PGE2 substrate. Potency, µM, without a hit: top-dose activity change, negative = inhibition, actives largely listed as inhibitors. 150,000 compounds, 4.3% hits. AID 894; also: potency is read from the fitted curve at half-maximal effect
Target sequence (P15428 whole entry, looked up): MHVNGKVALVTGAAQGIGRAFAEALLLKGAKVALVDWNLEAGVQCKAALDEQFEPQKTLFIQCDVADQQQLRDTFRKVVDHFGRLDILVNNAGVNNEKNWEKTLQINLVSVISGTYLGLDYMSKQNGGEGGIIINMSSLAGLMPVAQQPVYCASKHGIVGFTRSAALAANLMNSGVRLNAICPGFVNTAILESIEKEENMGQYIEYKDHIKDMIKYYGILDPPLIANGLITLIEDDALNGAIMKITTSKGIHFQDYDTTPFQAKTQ
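20 nM HPGD preincubated 15 min at room temperature with compound in 50 mM Tris-HCl pH 8, 0.01% Tween 20. Started with 1 mM NAD+ and 30 uM prostaglandin E2; NADH fluorescence (360/450 nm) read 5 times over 30-s intervals, last minus first.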
LMNA splice mod: modulators of lamin A splicing; HeLa LMNA splicing GFP/RFP minigene ratio, 48 h; 200,000 compounds, 0.01% hits; Potency, µM (titrated, usually from 46.1 µM), without a hit: at the highest dose ratio change, negative = inhibition, usual class: inhibitors; active = well fitted inhibition curve with a large enough effect in the signal ratio, with a control signal flat, not every such curve was filed as active; inconclusive = small, poorly fitted or top-dose-only effect, or effect the other way, or a change in a side signal; the % refers to the signal ratio; also: potency is read from the fitted curve at half-maximal effect
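S3 HeLa stable clones carrying a lamin A-EGFP splicing minigene plus DsRed2 were seeded at 600 cells/well in Opti-MEM with 2% FBS, pin-dosed and incubated 48 h at 37°C. Acumen cytometry (488 nm) gave the GFP/RFP total-intensity ratio.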
Luc counter: blocks Kinase-Glo luciferase, a counter-screen artifact; Q27757; Kinase-Glo luciferase, ATP luminescence, 8 min; Potency, µM (doses to about 38.3 µM), without a hit: top-dose activity change, negative = inhibition, usual class: inhibitors; 200,000 compounds, 0.28% hits; active = well fitted inhibition curve with a large enough effect; inconclusive = small, poorly fitted or top-dose-only effect; also: potency is read from the fitted curve at half-maximal effect; nearly all actives have a fitted effect of over 60% in size
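Kinase-Glo luciferase light output from ATP and luciferin was measured with 10 uM ATP, within the enzyme's linear range. Buffer: 50 mM imidazole pH 7.2, 50 mM KCl, 7 mM MgCl2, 0.01% Tween 20, 0.05% BSA; luminescence read after 8 min at ambient temperature.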
Active calls of the source: *; ? = inconclusive; nt = no result given; ! = not confirmed by another sample; [ ] = remark or other dose. Unless noted, calls follow the shape of the dose curve; as a rule, active = well fitted inhibition curve with a large enough effect (not every such curve was filed as active); inconclusive = small, poorly fitted or top-dose-only effect, or another doubt; inactive = no such curve, though single readings can be large or run the other way. Unless noted, % is scaled to controls: 0 for no effect and ±100 for the full control effect.

SMILES	PNC assembly inh	ALDH1A1 inh	IMPase cell inh	HPGD inh	LMNA splice mod	Luc counter
CCSCc1nnc(SCC(=O)Nc2cccc(SC)c2)n1C	8	20µM*	-8[1.84 µM]	-19%	3%	2%
Cc1cc(C)cc(NC(=O)CSc2nccn2C2CCCC2)c1	nt	nt	nt	nt	14%[46 µM]	nt
CCCCN(CC)CCCNC(=O)C1CCCN(c2ncnc3c2nc2n3CCCCC2)C1 (stereo not given)	nt	nt	nt	nt	-13%[46 µM]	nt
CCN(CC)S(=O)(=O)c1ccc(O)c(NS(=O)(=O)c2ccccc2F)c1	2	13µM*	nt	25µM*	?	3%
CC1=C(C(=O)Nc2ccccc2)C(c2cccs2)n2nnnc2N1 (stereo not given)	?	11µM*	-2[1.84 µM]	-8%	-11%	5%
O=C(Nc1ccc(N2CCCCC2)c(Cl)c1)c1ccc(N2CCOCC2)c([N+](=O)[O-])c1	32	8.9µM*	7	-17%	7%[0.0737 µM]	1%
O=C1CCCC=C1[C@H](CCc1ccccc1)OC(=O)c1ccc(Br)cc1	nt	13%[13.5 µM]	nt	nt	nt	nt
CCOC(=O)Cn1nnnc1C(CC)N(Cc1cccs1)Cc1cc2cc(C)ccc2[nH]c1=O (stereo not given)	57	?	10	?	-6%	0%
Cc1cccc(CN2CCN(CC(=O)NCCCN3CCCC3=O)C2=O)c1	-111*	6%	12	0%	-11%	3%
COc1ccccc1OCCCOc1c(C)cc(C)cc1Br	49	13%	nt	-27%	-13%	-3%
COc1ccc(-c2nc3n(n2)C(c2ccccc2OC)C(C(=O)Nc2cccnc2)=C(C)N3)cc1 (stereo not given)	nt	nt	-2	nt	nt	nt
Cc1ccc(C(=O)NC(=S)NNC(=O)c2ccccc2[N+](=O)[O-])cc1	25	22µM*	-12	40µM*	?	1%
O=C1C=C(Nc2ccc(O)cc2)CC(c2ccco2)C1 (stereo not given)	2	?	-21	22µM*	?	0%
Cc1cc(C)c(C#N)c(SCC(=O)N2CCN(Cc3ccccc3)CC2)n1	-6	20µM*	?	-21%	-3%	5%
COC(=O)c1ccc(-c2ccco2)n1Cc1ccccc1Cl	-4	?	8	?	7%	-1%
Cn1c(N)c(C(=O)COC(=O)CCc2c[nH]c3ccccc23)c(=O)n(C)c1=O	27	-1%	-4	-4%	0%	-1%
CCCOC(=O)c1ccc(O)cc1	nt	10µM*!	nt	-5%	?	nt
Cc1cccc(Cn2c(CNS(=O)(=O)c3ccc4c(c3)CCCC4)nc3cccnc32)c1	nt	nt	nt	nt	3%[46 µM]	nt
Cc1c(NC(=S)N/N=C/C=C/c2ccccc2)c(=O)n(-c2ccccc2)n1C	nt	-4%	nt	nt	?	nt
Cc1ccc(C(=O)c2sc3nsc(C)c3c2N)cc1	?	14µM*	16	-27%	13%	-4%
COc1ccc(-c2nc(C)sc2CC(=O)O)cc1OC	nt	-7%	nt	nt	?	-5%
